# “And” between values parts separate entries of the source, which are not always exact repeats. Equal entries are not always repeated. Where a structure was tested more than once in an assay, its records may differ in their call. The source made the active and inactive calls. The calls were made as follows: active = hit-call score of the fitted dose curve at least 0.9, where 1 is the maximum; inactive = score below 0.9.
# Tested on: not listed separately
# Assay: APR_HepG2_NuclearSize_72hr: Apredica 72-hour HepG2 Assay for Nuclear Size (AID 2282925)
# Conditions: high-content imaging, actives raise or lower the signal
# Summary of the method: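 Nuclear size was read by high-content imaging of Hoechst 33342 stain after formaldehyde fixation. Compounds ran 72 h on HepG2 at 0.39 to 200 uM, with final DMSO 0.5% v/v. Curves fitted both directions relative to DMSO control.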
row,Compound,outcome
1,CCN(CC)C(=S)SSC(=S)N(CC)CC,inactive
2,CCOC(N)=O,inactive
3,CCc1cccc(CC)c1N,inactive
4,C[C@]12C=CC(=O)C=C1CC[C@H]1[C@@H]3C[C@@H](O)[C@](O)(C(=O)CO)[C@@]3(C)C[C@H](O)[C@@]12F,inactive
5,OCCOCCOCCO,inactive
6,Cc1nc(-c2ccccn2)ncc1C(=O)Nn1cc(C)c2cc(F)ccc21,inactive
7,NC(N)=O,inactive
8,CCCCC(CC)C(=O)OCCOCCOCCOC(=O)C(CC)CCCC (configuration not stated),inactive
9,CCCCCCCCCCCCCCO,inactive
10,CCCCCCCCCC,inactive

# Tested on: not listed separately
# Assay: ATG_CRE_CIS: Attagene CIS-FACTORIAL HepG2 Assay for human cAMP Responsive Element (CRE) binding protein 3 (AID 2282926)
# Conditions: HepG2 CRE cis-reporter, Attagene multiplexed mRNA; actives raise or lower the signal
# Summary of the method: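 Induced reporter mRNA from a CRE cis element, measured in HepG2 among many multiplexed units at 24 h. Detection used RT-PCR plus capillary electrophoresis of fluorescent fragments; DMSO served as negative control.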
row,Compound,outcome
1,C[Si](C)(C)C(F)(F)C(F)(F)C(F)(F)F,inactive
2,FC(F)C(F)(F)COCC1CO1 (configuration not stated),inactive
3,Cc1cccc(O)c1C,inactive
4,O=S(=O)(O)CCC(F)(F)C(F)(F)C(F)(F)C(F)(F)C(F)(F)C(F)(F)F,inactive
5,FC(F)(F)COC(OCC(F)(F)F)OCC(F)(F)F,inactive
6,O=C(Cl)C(F)(F)C(F)(F)C(F)(F)C(=O)Cl,inactive
7,CC(C)c1nnc2ccc(-c3ocnc3-c3cc(F)ccc3F)cn12,inactive
8,NCC(F)(F)C(F)(F)C(F)(F)C(F)(F)F,inactive
9,FC(F)=C(F)C(F)(F)C(F)(F)C(F)(F)C(F)(F)C(F)(F)C(F)(F)F,inactive
10,OCCC(F)(F)C(F)(F)C(F)(F)C(F)(F)F,inactive

# Molecular target: CCAAT/enhancer-binding protein beta (Homo sapiens) (UniProt P17676)
# Sequence (P17676 whole entry, looked up): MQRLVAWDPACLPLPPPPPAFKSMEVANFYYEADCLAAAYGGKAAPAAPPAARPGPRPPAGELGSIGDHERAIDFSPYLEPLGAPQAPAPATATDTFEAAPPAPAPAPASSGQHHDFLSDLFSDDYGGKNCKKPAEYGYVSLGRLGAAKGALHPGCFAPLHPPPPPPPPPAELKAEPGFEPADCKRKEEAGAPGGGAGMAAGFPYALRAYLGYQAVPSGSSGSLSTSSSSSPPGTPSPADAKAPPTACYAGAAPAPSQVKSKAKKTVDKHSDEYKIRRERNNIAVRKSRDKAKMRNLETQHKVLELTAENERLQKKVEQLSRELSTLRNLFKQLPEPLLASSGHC
# Assay: ATG_C_EBP_CIS: Attagene CIS-FACTORIAL HepG2 Assay for human CCAAT/Enhancer Binding Protein (C/EBP) beta (AID 2282927)
# Conditions: HepG2 Attagene cis-factorial transcription factor reporter; actives raise or lower the signal
# Summary of the method: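 Endogenous C/EBPb-driven reporter transcripts measured in transfected human HepG2 cells at 24 h via RT-PCR and capillary electrophoresis of labelled fragments. Activity fitted in both directions relative to DMSO baseline.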
Compound,outcome,AC50
C[Si](C)(C)C(F)(F)C(F)(F)C(F)(F)F,inactive,–
FC(F)C(F)(F)COCC1CO1 (configuration not stated),inactive,–
CCN(CC)C(=S)SSC(=S)N(CC)CC,inactive,–
CCOC(N)=O,inactive,–
CCc1cccc(CC)c1N,inactive,–
Cc1cccc(O)c1C,inactive,–
C[C@]12C=CC(=O)C=C1CC[C@H]1[C@@H]3C[C@@H](O)[C@](O)(C(=O)CO)[C@@]3(C)C[C@H](O)[C@@]12F,inactive,–
OCCOCCOCCO,inactive,–
Cc1nc(-c2ccccn2)ncc1C(=O)Nn1cc(C)c2cc(F)ccc21,inactive,–
O=S(=O)(O)CCC(F)(F)C(F)(F)C(F)(F)C(F)(F)C(F)(F)C(F)(F)F,inactive,–
O=C1CN(N=Cc2ccc([N+](=O)[O-])o2)C(=O)N1,inactive,–
FC(F)(F)COC(OCC(F)(F)F)OCC(F)(F)F,inactive,–
FC(F)(F)C(F)(F)C(F)(F)C(F)(F)C(F)(F)C(F)(F)I,inactive,–
O=C(O)CO,inactive,–
O=C(Cl)C(F)(F)C(F)(F)C(F)(F)C(=O)Cl,inactive,–
NC(N)=O,inactive,–
OCc1c[nH]c2ccccc12,inactive,–
S=P(N1CC1)(N1CC1)N1CC1,inactive,–
CCCCC(CC)C(=O)OCCOCCOCCOC(=O)C(CC)CCCC (configuration not stated),inactive,–
CC(C)c1nnc2ccc(-c3ocnc3-c3cc(F)ccc3F)cn12,inactive,–
CCCCCCCC1CCC(=O)O1 (configuration not stated),inactive,–
NCC(F)(F)C(F)(F)C(F)(F)C(F)(F)F,inactive,–
CCCCCCCCCCCCCCO,–,74.3 µM (active)
CCCCCCCCCC,inactive,–
OC(O)(C(F)C(O)(O)C(F)(F)F)C(F)(F)F,–,78.9 µM (active) and 82.9 µM (active)
FC(F)=C(F)C(F)(F)C(F)(F)C(F)(F)C(F)(F)C(F)(F)C(F)(F)F,inactive,–
O=C(N[C@H](CO)[C@H](O)c1ccc([N+](=O)[O-])cc1)C(Cl)Cl,inactive,–
OCCC(F)(F)C(F)(F)C(F)(F)C(F)(F)F,inactive,–

# Tested on: not listed separately
# Assay: ATG_CMV_CIS: Attagene CIS-FACTORIAL HepG2 Assay for human CMV (Internal Marker) (AID 2282928);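 also: endpoint acts as a background internal control marker rather than a target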
# Conditions: HepG2 CMV promoter reporter, transcription factor profiling; actives raise or lower the signal
# Summary of the method: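 Bidirectional fits against DMSO are applied to reporter mRNA, read by RT-PCR with capillary electrophoresis, from HepG2 cells exposed 24 h. The endpoint serves as an internal CMV background marker within the cis-factorial reporter panel.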
Compound,outcome,AC50
C[Si](C)(C)C(F)(F)C(F)(F)C(F)(F)F,inactive,–
FC(F)C(F)(F)COCC1CO1 (configuration not stated),inactive,–
CCN(CC)C(=S)SSC(=S)N(CC)CC,–,173 µM (active)
CCOC(N)=O,inactive,–
CCc1cccc(CC)c1N,inactive,–
Cc1cccc(O)c1C,inactive,–
C[C@]12C=CC(=O)C=C1CC[C@H]1[C@@H]3C[C@@H](O)[C@](O)(C(=O)CO)[C@@]3(C)C[C@H](O)[C@@]12F,inactive,–
OCCOCCOCCO,inactive,–
Cc1nc(-c2ccccn2)ncc1C(=O)Nn1cc(C)c2cc(F)ccc21,inactive,–
O=S(=O)(O)CCC(F)(F)C(F)(F)C(F)(F)C(F)(F)C(F)(F)C(F)(F)F,inactive,–
O=C1CN(N=Cc2ccc([N+](=O)[O-])o2)C(=O)N1,–,45.7 µM (active)
FC(F)(F)COC(OCC(F)(F)F)OCC(F)(F)F,inactive,–
FC(F)(F)C(F)(F)C(F)(F)C(F)(F)C(F)(F)C(F)(F)I,inactive,–
O=C(O)CO,inactive,–
O=C(Cl)C(F)(F)C(F)(F)C(F)(F)C(=O)Cl,inactive,–
NC(N)=O,inactive,–
OCc1c[nH]c2ccccc12,inactive,25.1 µM (active)
S=P(N1CC1)(N1CC1)N1CC1,inactive,–
CCCCC(CC)C(=O)OCCOCCOCCOC(=O)C(CC)CCCC (configuration not stated),inactive,–
CC(C)c1nnc2ccc(-c3ocnc3-c3cc(F)ccc3F)cn12,inactive,–
CCCCCCCC1CCC(=O)O1 (configuration not stated),inactive,–
NCC(F)(F)C(F)(F)C(F)(F)C(F)(F)F,inactive,–
CCCCCCCCCCCCCCO,–,29.4 µM (active)
CCCCCCCCCC,inactive,–
OC(O)(C(F)C(O)(O)C(F)(F)F)C(F)(F)F,–,9 µM (active) and 6.13 µM (active)
FC(F)=C(F)C(F)(F)C(F)(F)C(F)(F)C(F)(F)C(F)(F)C(F)(F)F,inactive,–
O=C(N[C@H](CO)[C@H](O)c1ccc([N+](=O)[O-])cc1)C(Cl)Cl,inactive,–
OCCC(F)(F)C(F)(F)C(F)(F)C(F)(F)F,inactive,–

# — PubChem BioAssay (EPA / NIEHS)
